Test results: the supplement of paper PMC10849652
The full data set covers some 7,900 targets. This sample favours those with a hit. About 0.6% of all pairs of compound and target were hits. Unmarked numbers belong to inactive results.

Experiments:
Assay in all cases: log2 fold change, soluble protein after heating vs DMSO (PISA); higher = thermal stabilisation; K562 cells, 10 uM, 30 min; active = over 0.2 and 3.5 SD of the protein, either way, in both replicates (recomputed)
erlotinib = compound: C#Cc1cccc(Nc2ncnc3cc(OCCOC)c(OCCOC)cc23)c1 [erlotinib]
Outline: (§1)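 Aliquots of K562 cells (2×10^6 cells/mL) treated with 10 μM compound for 30 min were heated for 3 min over 48°C-58°C. After pooling and extraction in PBS with 0.5% NP-40 at 4°C, soluble protein from a 21,000xg, 90 min spin was quantified by TMTpro 16plex LC-MS/MS with channel sums equalised. Thermal stability is expressed against control samples, from duplicates, as a log2 fold change.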

[1] = compound: C/C(=N\NC(=O)C1=CC(=CC=C1)S(=O)(=O)N2CCOCC2)/C3=C(C=CC(=C3)Cl)O
Outline: as §1

[2] = compound: C1=CC(=C(C=C1Cl)C2=NC3=NC=CN=C3C(=N2)NC4=CC=NC=C4)F
Outline: as §1

[3] = compound: C1=CC(=CC=C1C2=NC3=C(N2)C=C(C=C3)C(=O)N)OC4=CC=C(C=C4)Cl
Outline: as §1

[4] = compound: C1=CC2=C(C=CC(=C2)/C=C\3/C(=O)NC(=NCC4=CC=CS4)S3)N=C1
Outline: as §1

[5] = compound: C1=CC2=NC=CN=C2C=C1/C=C/3\C(=O)NC(=O)S3
Outline: as §1

[6] = compound: C1=CC=C(C=C1)C2=NC(=C(N2)C3=CC=NC=C3)C4=CC(=C(C=C4)Cl)O
Outline: as §1

[7] = compound: C1=CC=C2C(=C1)C3=NNC4=CC=CC(=C43)C2=O
Outline: as §1

[8] = compound: C1CCN(C1)C(=O)NC2=CC=CC(=C2)NC3=NC=C(C(=N3)NCCC4=CN=CN4)Br
Outline: as §1

[9] = compound: C1CN(CCC1(CC2=CC=C(C=C2)Cl)N)C3=NC=NC4=C3C=CN4
Outline: as §1

Sequence of UniProt Q9NQ34 (Q9NQ34 whole entry, looked up): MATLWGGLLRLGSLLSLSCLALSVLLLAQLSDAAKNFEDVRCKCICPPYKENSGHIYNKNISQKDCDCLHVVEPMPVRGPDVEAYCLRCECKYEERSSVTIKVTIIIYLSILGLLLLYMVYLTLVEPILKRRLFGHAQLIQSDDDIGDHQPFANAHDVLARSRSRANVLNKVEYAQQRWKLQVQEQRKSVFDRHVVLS
Sequence of UniProt Q96AJ9 (Q96AJ9 whole entry, looked up): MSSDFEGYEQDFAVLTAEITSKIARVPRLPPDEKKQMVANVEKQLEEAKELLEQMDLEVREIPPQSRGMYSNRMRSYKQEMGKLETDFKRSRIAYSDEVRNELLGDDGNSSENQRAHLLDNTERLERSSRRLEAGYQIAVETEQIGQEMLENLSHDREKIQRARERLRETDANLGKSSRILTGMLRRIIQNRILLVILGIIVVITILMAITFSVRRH
Sequence of UniProt Q6NUQ4 (Q6NUQ4 whole entry, looked up): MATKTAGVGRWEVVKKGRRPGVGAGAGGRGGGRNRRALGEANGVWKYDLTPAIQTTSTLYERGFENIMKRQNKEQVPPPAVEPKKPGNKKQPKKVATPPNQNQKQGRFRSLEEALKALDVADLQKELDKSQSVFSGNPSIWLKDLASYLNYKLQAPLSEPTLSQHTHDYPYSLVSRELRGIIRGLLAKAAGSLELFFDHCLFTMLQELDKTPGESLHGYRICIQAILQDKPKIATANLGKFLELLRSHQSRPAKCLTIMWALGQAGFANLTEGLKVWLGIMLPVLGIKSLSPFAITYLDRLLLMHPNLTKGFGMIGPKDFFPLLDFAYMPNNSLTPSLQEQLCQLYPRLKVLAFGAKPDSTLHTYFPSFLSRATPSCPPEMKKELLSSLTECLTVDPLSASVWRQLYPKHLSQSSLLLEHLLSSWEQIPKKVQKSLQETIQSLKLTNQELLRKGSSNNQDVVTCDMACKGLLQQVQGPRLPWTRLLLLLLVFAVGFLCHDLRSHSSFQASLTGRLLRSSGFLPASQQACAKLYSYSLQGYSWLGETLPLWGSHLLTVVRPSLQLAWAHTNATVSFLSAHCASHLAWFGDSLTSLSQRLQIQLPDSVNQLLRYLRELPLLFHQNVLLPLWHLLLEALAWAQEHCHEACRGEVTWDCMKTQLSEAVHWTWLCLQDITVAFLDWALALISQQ
Sequence of UniProt O43617 (O43617 whole entry, looked up): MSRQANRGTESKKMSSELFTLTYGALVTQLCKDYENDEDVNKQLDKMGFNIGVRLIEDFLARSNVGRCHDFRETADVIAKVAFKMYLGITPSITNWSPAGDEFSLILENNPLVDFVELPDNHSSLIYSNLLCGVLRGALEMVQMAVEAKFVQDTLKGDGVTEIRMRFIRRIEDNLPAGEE
Sequence of UniProt Q7L0Y3 (Q7L0Y3 whole entry, looked up): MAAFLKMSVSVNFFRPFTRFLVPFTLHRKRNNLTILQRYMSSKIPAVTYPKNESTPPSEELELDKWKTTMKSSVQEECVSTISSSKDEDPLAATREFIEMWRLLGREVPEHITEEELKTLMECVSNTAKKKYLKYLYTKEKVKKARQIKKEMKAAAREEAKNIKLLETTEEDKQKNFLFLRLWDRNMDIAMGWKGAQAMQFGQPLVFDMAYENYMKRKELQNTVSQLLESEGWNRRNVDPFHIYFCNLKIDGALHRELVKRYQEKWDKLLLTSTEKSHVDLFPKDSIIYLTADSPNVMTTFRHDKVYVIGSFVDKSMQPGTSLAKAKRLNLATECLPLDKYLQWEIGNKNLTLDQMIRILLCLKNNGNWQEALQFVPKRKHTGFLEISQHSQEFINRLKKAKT
Sequence of UniProt Q8NCE0 (Q8NCE0 whole entry, looked up): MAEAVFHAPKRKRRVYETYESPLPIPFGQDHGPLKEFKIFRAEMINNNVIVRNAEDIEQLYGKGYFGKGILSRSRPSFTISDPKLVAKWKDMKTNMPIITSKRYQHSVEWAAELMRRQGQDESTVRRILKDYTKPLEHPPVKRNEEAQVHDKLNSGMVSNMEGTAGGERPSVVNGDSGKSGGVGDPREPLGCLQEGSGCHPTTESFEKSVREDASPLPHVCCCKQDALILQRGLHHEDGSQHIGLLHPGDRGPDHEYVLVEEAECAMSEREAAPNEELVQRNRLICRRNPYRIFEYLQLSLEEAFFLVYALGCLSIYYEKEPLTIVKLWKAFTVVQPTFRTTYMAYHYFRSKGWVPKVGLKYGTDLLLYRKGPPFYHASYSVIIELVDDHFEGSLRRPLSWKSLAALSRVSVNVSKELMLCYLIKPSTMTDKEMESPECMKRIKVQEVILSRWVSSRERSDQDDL
Sequence of UniProt O15213 (O15213 whole entry, looked up): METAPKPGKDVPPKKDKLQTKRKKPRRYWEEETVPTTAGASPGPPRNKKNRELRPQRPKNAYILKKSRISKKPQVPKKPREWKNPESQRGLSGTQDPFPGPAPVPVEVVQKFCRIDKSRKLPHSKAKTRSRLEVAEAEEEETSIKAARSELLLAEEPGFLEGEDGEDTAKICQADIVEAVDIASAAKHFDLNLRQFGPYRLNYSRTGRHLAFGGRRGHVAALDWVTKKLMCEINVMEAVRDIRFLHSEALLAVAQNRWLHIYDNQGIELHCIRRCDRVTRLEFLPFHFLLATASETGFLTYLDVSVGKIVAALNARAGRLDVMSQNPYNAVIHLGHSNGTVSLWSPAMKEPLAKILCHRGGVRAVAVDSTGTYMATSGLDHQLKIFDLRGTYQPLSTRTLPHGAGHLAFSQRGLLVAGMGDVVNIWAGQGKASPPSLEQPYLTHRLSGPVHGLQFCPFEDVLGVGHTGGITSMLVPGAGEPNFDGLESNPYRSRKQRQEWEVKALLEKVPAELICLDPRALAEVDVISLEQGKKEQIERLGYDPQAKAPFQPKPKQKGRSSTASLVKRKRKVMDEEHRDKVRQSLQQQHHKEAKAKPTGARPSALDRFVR
Sequence of UniProt Q9NZ09 (Q9NZ09 whole entry, looked up): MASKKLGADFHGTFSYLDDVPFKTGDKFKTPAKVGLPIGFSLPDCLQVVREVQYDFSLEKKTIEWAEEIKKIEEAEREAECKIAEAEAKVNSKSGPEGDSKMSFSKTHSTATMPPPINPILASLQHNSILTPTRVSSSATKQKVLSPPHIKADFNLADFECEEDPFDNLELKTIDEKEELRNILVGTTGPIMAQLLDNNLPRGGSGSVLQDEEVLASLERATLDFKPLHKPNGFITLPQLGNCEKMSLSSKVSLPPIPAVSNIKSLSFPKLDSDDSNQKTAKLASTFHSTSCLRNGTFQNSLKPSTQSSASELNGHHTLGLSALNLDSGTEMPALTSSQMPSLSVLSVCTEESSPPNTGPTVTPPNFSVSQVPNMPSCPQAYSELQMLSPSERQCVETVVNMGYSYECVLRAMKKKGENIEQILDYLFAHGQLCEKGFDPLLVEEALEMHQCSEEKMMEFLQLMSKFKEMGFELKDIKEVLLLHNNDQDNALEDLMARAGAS
Sequence of UniProt P22314 (P22314 whole entry, looked up): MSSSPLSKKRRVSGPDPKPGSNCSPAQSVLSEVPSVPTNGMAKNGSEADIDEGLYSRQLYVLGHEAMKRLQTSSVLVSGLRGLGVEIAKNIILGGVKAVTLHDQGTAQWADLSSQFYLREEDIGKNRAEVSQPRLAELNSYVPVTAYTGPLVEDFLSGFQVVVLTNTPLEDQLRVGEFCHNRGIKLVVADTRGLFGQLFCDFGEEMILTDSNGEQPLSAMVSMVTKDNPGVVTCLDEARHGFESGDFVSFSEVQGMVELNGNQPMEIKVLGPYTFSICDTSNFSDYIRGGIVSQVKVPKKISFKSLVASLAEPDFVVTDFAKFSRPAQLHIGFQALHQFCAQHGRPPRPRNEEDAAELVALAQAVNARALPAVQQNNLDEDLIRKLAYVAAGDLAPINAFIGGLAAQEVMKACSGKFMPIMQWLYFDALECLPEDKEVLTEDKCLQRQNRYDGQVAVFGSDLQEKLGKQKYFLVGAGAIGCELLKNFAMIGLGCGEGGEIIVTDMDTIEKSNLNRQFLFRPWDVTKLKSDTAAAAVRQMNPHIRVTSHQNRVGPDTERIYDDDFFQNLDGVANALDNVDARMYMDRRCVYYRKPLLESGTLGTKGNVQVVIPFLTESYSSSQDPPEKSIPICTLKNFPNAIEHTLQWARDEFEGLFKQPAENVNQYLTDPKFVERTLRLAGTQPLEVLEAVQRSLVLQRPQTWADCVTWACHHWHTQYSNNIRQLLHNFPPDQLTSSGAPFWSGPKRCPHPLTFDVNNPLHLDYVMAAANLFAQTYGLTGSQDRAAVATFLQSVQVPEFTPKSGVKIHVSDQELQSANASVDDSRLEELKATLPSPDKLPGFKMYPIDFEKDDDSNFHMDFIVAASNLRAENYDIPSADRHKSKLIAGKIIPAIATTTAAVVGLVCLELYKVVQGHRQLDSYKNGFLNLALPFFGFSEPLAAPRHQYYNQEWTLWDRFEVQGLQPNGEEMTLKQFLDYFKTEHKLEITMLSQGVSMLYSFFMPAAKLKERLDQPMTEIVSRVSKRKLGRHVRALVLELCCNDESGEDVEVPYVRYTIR
Sequence of UniProt Q9Y3C0 (Q9Y3C0 whole entry, looked up): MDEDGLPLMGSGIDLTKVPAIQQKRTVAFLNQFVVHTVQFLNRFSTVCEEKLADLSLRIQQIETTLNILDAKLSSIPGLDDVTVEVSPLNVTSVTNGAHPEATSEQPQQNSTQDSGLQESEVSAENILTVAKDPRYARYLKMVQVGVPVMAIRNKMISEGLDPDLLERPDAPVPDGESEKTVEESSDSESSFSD
Sequence of UniProt Q7Z7E8 (Q7Z7E8 whole entry, looked up): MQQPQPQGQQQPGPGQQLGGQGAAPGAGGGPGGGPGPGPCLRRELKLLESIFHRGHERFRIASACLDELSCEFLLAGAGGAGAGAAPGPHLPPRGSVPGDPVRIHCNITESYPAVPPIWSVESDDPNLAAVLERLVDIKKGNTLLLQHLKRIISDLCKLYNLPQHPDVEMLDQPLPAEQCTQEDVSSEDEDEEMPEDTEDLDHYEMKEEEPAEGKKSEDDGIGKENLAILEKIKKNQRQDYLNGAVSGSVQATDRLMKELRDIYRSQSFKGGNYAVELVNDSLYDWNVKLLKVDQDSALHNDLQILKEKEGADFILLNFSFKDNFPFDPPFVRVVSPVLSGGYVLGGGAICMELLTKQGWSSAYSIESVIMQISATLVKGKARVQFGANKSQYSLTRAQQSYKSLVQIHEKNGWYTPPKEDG

Row | Target | log2 fold change (erlotinib) | log2 fold change [1] | log2 fold change [2] | log2 fold change [3] | log2 fold change [4] | log2 fold change [5] | log2 fold change [6] | log2 fold change [7] | log2 fold change [8] | log2 fold change [9]
1 | TRAPPC3 (UniProt O43617) | -0.032 | 0.102 | 0.025 | -0.001 | 0.021 | 0.069 | -0.047 | -0.018 | 0.008 | -0.077
2 | TMEM189-UBE2V1 (UniProt I3L0A0) | -0.014 | 0.025 | 0.015 | 0.019 | 0.055 | -0.047 | 0.028 | -0.009 | 0.02 | 0.058
3 | VTA1 (UniProt Q9NP79) | -0.05 | 0.124 | 0.07 | 0.018 | -0.007 | 0.025 | -0.02 | 0.029 | 0.01 | -0.024
4 | WARS2 (UniProt Q9UGM6) | 0.069 | -0.016 | 0.034 | -0.094 | 0.033 | 0.006 | -0.032 | 0.031 | 0.027 | -0.027
5 | XRCC5 (UniProt P13010) | 0.103 | 0.178 | -0.012 | -0.038 | 0.079 | 0.037 | 0.11 | -0.039 | -0.059 | -0.139
6 | USP34 (UniProt Q70CQ2) | 0.065 | 0.074 | 0.026 | -0.02 | 0.145 | -0.013 | 0.027 | -0.043 | 0.015 | -0.086
7 | USP24 (UniProt Q9UPU5) | 0.126 | -0.147 | 0.101 | -0.113 | 0.092 | 0.148 | 0.141 | 0.094 | 0.181 | 0.297
8 | TMEM223 (UniProt A0PJW6) | 0.005 | 0.052 | -0.018 | 0.002 | -0.009 | 0.013 | -0.007 | 0.01 | 0.007 | -0.038
9 | UBAP1 isoform 4 (UniProt Q9NZ09) | 0.001 | 0.127 | 0.013 | 0.049 | 0.025 | 0.027 | -0.02 | 0.024 | 0.058 | -0.093
10 | UBLCP1 (UniProt Q8WVY7) | 0.03 | 0.089 | 0.024 | -0.022 | -0.029 | 0.005 | -0.019 | 0.038 | 0.035 | -0.262 (active)
11 | VTI1A (UniProt Q96AJ9) | -0.07 | 0.026 | -0.037 | -0.014 | 0.015 | 0.087 | -0.055 | -0.002 | 0.019 | 0.005
12 | TRMT10C (UniProt Q7L0Y3) | -0.015 | 0.066 | 0.09 | 0.062 | 0.009 | -0.007 | 0.036 | 0.036 | -0.008 | 0.009
13 | TMEM214 (UniProt Q6NUQ4) | -0.068 | 0.016 | -0.019 | 0.001 | 0.015 | 0.017 | -0.044 | -0.025 | 0.009 | -0.088
14 | TTI2 (UniProt Q6NXR4) | 0 | 0.053 | 0.003 | -0.035 | 0.029 | -0.036 | -0.095 | 0.046 | 0.008 | -0.028
15 | USP14 (UniProt P54578) | -0.027 | 0.03 | 0.084 | -0.014 | -0.04 | 0 | 0.02 | 0.015 | -0.016 | -0.001
16 | TPR (UniProt P12270) | -0.113 | 0.023 | -0.001 | -0.011 | -0.098 | 0.174 | -0.104 | -0.118 | 0 | -0.142
17 | TUBA4A (UniProt P68366) | 0.016 | 0.048 | 0.048 | -0.038 | 0.069 | -0.04 | -0.037 | 0.027 | -0.015 | 0.075
18 | WASHC3 (UniProt Q9Y3C0) | 0.029 | -0.015 | 0.053 | 0.007 | 0.12 | 0.036 | 0.017 | -0.114 | -0.041 | 0.059
19 | TRAPPC11 (UniProt Q7Z392) | 0.044 | 0.136 | -0.027 | 0.017 | 0.105 | 0.059 | 0.027 | 0.062 | -0.019 | -0.001
20 | UFL1 (UniProt O94874) | 0.06 | 0.075 | 0.037 | -0.03 | 0.021 | 0.021 | 0.069 | 0.096 | -0.012 | -0.101
21 | WDR46 (UniProt O15213) | -0.209 | -0.231 | -0.816 (active) | 0.008 | -0.154 | 0.065 | -0.055 | 0.052 | 0.057 | -0.087
22 | UTP4 (UniProt Q969X6) | -0.05 | -0.07 | -0.009 | 0.005 | -0.082 | 0.026 | -0.022 | 0.012 | 0 | 0.06
23 | TSEN2 (UniProt Q8NCE0) | 0.08 | -0.001 | -0.016 | 0.029 | 0.041 | 0.098 | 0.023 | 0.023 | -0.04 | 0.061
24 | TXNRD1 (UniProt Q16881) | 0.021 | 0.049 | 0.057 | -0.006 | 0.009 | 0.074 | 0.027 | 0.019 | 0.005 | 0.046
25 | TMEM9B (UniProt Q9NQ34) | 0.062 | -0.044 | 0.009 | -0.006 | 0.055 | -0.013 | -0.016 | -0.016 | -0.006 | 0.042
26 | UBA1 (UniProt P22314) | 0.1 | 0.166 | 0.074 | -0.024 | 0.114 | -0.004 | 0.065 | 0.023 | -0.034 | -0.175
27 | TMEM161A (UniProt Q9NX61) | 0.017 | 0.088 | -0.019 | -0.018 | 0.021 | 0.001 | 0.029 | -0.006 | -0.067 | 0.054
28 | VPS50 (UniProt Q96JG6) | 0.008 | 0.094 | -0.003 | -0.017 | 0.088 | 0.025 | 0.023 | -0.019 | -0.022 | -0.021
29 | UBE2Q1 (UniProt Q7Z7E8) | 0.058 | 0.006 | 0.059 | 0.017 | 0.019 | 0.061 | 0.014 | 0.026 | -0.016 | -0.037
30 | TRMT61A (UniProt Q96FX7) | -0.03 | -0.062 | -0.354 (active) | 0.087 | -0.059 | -0.07 | -0.017 | -0.046 | 0.054 | 0.054
